PubChem BioAssay (NCATS)
Records with an inconclusive call do not appear. Where a call stands in place of a potency, no number is given. Values without a mark were called inactive. Active and inactive are the calls of the source. Calls follow the shape of the dose curve; as a rule, active = well fitted cell-killing curve with a large enough effect; inconclusive = small, poorly fitted or top-dose-only effect, or effect the other way; inactive = no such curve, though single readings can be large or run the other way.

experiment: Viability qHTS for spleen associated tyrosine kinase inhibitor (SYKi) naive MV4-11 cells (AID 1963823); details: MV4-11 AML viability, CellTiter-Glo luminescence, 72 h; series mostly up to 45 µM; also: nearly all actives have a fitted effect of over 40% in size
Summary of the method: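 CellTiter-Glo luminescence, 10 min room-temperature incubation, gave viability. Cells: naive MV4-11 (500/well), treated 72 hr at 37 C, 5% CO2.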
Potency is read from the fitted curve at half-maximal effect.

| Structure (SMILES) | Potency | viability (% of control) |
| --- | --- | --- |
| C=C[C@H]1[C@H](O[C@@H]2O[C@H](CO)[C@@H](O)[C@H](O)[C@H]2O)OC=C(C(=O)OC)[C@H]1CCO | inactive | – |
| CC1(C)CC[C@]2(C(=O)O)[C@H](O)C[C@]3(C)C(=CCC4[C@@]5(C)CC[C@H](O[C@@H]6OC[C@@H](O)[C@H](O)[C@H]6O)[C@@](C)(C(=O)O)C5CC[C@]43C)[C@@H]2C1 (stereo not given in full) | inactive | – |
| O=C(c1c2ccccc2cc2ccccc12)N1CCC(N2CCC[C@@H](C(=O)N3CCOCC3)C2)CC1 | inactive | – |
| C[C@@H]1CC[C@@]2(OC1)O[C@H]1C[C@H]3[C@@H]4CC=C5C[C@@H](O)CC[C@]5(C)[C@H]4CC[C@]3(C)[C@H]1[C@@H]2C | inactive | – |
| C/C1=C\CCC2=CC(OC2=O)C(C)(C)/C=C/C1=O (stereo not given) | 4610 nM (active) | – |
| CC1CCC2C(C)(C)[C@H](O)CC[C@]2(C)C12Cc1c(O)cc3c(c1O2)CN(C(CCC(=O)O)C(=O)O)C3=O (stereo not given in full) | inactive | – |
| CC(C)O[C@@H]1O[C@H](CO)[C@@H](O)[C@H](O)[C@H]1O | inactive | – |
| CC1=C2CC(O)(C(C)(C)O)C(O[C@@H]3O[C@H](CO)[C@@H](O)[C@H](O)[C@H]3O)CC(C)C2CC1=O (stereo not given in full) | inactive | – |
| C[C@@H]1O[C@@H](O[C@H]2[C@H](O[C@H]3[C@H](O[C@H]4CC[C@@]5(C)C(CC[C@]6(C)C5CC=C5[C@@H]7CC(C)(C(=O)O)C[C@@H](O)[C@]7(C)CC[C@]56C)[C@@]4(C)CO)O[C@H](C(=O)O)[C@@H](O)[C@@H]3O)O[C@H](CO)[C@H](O)[C@@H]2O)[C@H](O)[C@H](O)[C@H]1O (stereo not given in full) | – | 58.7% [at 9.25 µM] |
| Cc1ncc([N+](=O)[O-])n1C[C@H](O)CN1CCOCC1 | inactive | – |
| COC(=O)C1=C[C@@H](O)[C@@H](O)[C@H](O[C@@H]2O[C@H](CO)[C@@H](O)[C@H](O)[C@H]2OC(=O)/C=C/c2ccccc2)C1 | inactive | – |
| COc1cc(O)cc(OC2OC(CO)C(O)C(O)C2O)c1 (stereo not given) | inactive | – |
| OC[C@H]1O[C@@H](O[C@H]2[C@H](O)[C@@H](CO)O[C@@H](OCc3ccccc3)[C@@H]2O[C@@H]2OC[C@](O)(CO)[C@H]2O)[C@H](O)[C@@H](O)[C@@H]1O | inactive | – |
| COC(=O)C1=CO[C@@H](O[C@@H]2O[C@H](CO[C@@H]3O[C@H](COC(=O)/C=C/c4cc(OC)c(O)c(OC)c4)[C@@H](O)[C@H](O)[C@H]3O)[C@@H](O)[C@H](O)[C@H]2O)[C@@H]2C(CO)=CC[C@H]12 | inactive | – |
| CC1=CC(=O)CC(C)(C)C1CCC(C)OC1OC(COC(=O)c2cc(O)c(O)c(O)c2)C(O)C(O)C1O (stereo not given) | inactive | – |
| CC1(C)CC[C@]2(C(=O)O)CC[C@]3(C)C(=CCC4[C@@]5(C)CC[C@H](O[C@@H]6O[C@H](C(=O)O)[C@@H](O)[C@H](O)[C@H]6O)C(C)(CO)C5CC[C@]43C)C2C1 (stereo not given in full) | inactive | – |
| CC(C)(C)n1nc(Cc2cccc3ccccc23)c2c(N)ncnc21 | 10300 nM (active) | – |
| CN(C)c1ccc(Nc2c3ccc(NC(=O)CCN4CCCC4)cc3nc3cc(NC(=O)CCN4CCCC4)ccc23)cc1 | 5170 nM (active) | – |
| CC/C=C\CCO[C@@H]1O[C@H](CO)[C@@H](O)[C@H](O)[C@H]1O | inactive | – |
| COc1cc(O)cc(O[C@@H]2O[C@H](CO)[C@@H](O[C@@H]3OC[C@](O)(CO)[C@H]3O)[C@H](O)[C@H]2O)c1OC | inactive | – |

| Structure (SMILES) | Potency | viability (% of control) |
| --- | --- | --- |
| O=C(NC1CCN(CCCCC2(C(=O)NCC(F)(F)F)c3ccccc3-c3ccccc32)CC1)c1ccccc1-c1ccc(C(F)(F)F)cc1 | 2590 nM (active) | – |
| CC1(C)SC2C(NC(=O)[C@H](NC(=O)N3CCNC3=O)c3ccccc3)C(=O)N2C1C(=O)O (stereo not given in full) | inactive | – |
| CC(=O)O[C@H]1CC(C)(C)CC2[C@]13CO[C@@]21CCC2[C@@]4(C)CC[C@H](O[C@@H]5OC[C@H](O[C@@H]6O[C@H](CO)[C@@H](O)[C@H](O)[C@H]6O[C@@H]6OC[C@@H](O[C@@H]7O[C@H](CO)[C@@H](O)[C@H](O)[C@H]7O)[C@H](O)[C@H]6O)[C@H](O)[C@H]5O[C@@H]5O[C@H](CO)[C@@H](O)[C@H](O)[C@H]5O)[C@@](C)(CO)C4CC[C@@]2(C)[C@]1(C)C[C@H]3O (stereo not given in full) | 1550 nM (active) | – |
| OC[C@H]1O[C@@H](OCc2ccccc2)[C@H](O[C@@H]2OC[C@@H](O)[C@H](O)[C@H]2O)[C@@H](O)[C@@H]1O | inactive | – |
| C[C@@H]1O[C@@H](O[C@H]2[C@H](O[C@H]3[C@H](O[C@H]4CC[C@@]5(C)C(CC[C@]6(C)C5CC=C5[C@@H]7CC(C)(C)CC[C@]7(C(=O)O[C@@H]7O[C@H](CO)[C@@H](O[C@@H]8O[C@@H](C)[C@H](O)[C@@H](O)[C@H]8O)[C@H](O)[C@H]7O)CC[C@]56C)C4(C)C)OC[C@H](O)[C@@H]3O)O[C@H](CO)[C@@H](O)[C@@H]2O)[C@H](O)[C@H](O)[C@H]1O (stereo not given in full) | – | 3.73% [at 9.25 µM] |
| COc1cc(C)c(C(=O)Oc2cc(C)c(C(=O)Oc3cc(C)c(C(=O)NC(C)C(=O)O)c(O)c3)c(O[C@@H]3O[C@H](CO)[C@@H](O)[C@H](O)[C@H]3OC(C)=O)c2)c(OC)c1 (stereo not given in full) | inactive | – |
| CN(Cc1ccc(C(=O)O)cc1)c1ccc(OCc2c(-c3c(Cl)cccc3Cl)noc2C2CC2)nc1C(F)(F)F | 20600 nM (active) | – |
| CCN(CC)CCN(Cc1ccc(-c2ccc(C(F)(F)F)cc2)cc1)C(=O)Cn1c(SCc2ccc(F)cc2)nc(=O)c2c1CCC2 | 2910 nM (active) | – |
| CC(C)C(=O)OC[C@H]1O[C@@H](n2ccc(N)nc2=O)[C@](C)(F)[C@@H]1OC(=O)C(C)C | inactive | – |
| COc1cc2c(cc1OC)CN(C(=O)/C=C/c1c(-c3ccccc3)n(C)c3ncccc13)CC2 | 2590 nM (active) | – |
| Cc1ccc(NS(=O)(=O)c2cc3c(cc2NC(C)CO)NC(=O)CC3)cc1C (stereo not given) | 12900 nM (active) | – |
| CNc1ccc([N+](=O)[O-])c(Nc2ccc3[nH]ncc3c2)n1 | 2590 nM (active) | – |
| CN(c1ccccc1CNc1nc(Nc2ccc3c(c2)CC(=O)N3)ncc1C(F)(F)F)S(C)(=O)=O | 291 nM (active) | – |
| CC1=C(C(=O)O)/C(=C/CO[C@@H]2O[C@H](COC(=O)/C=C/c3ccc(O)cc3)[C@@H](O)[C@H](O)[C@H]2O)C(O)C1 (stereo not given in full) | inactive | – |
| CNCc1cc(-c2ccccc2F)n(S(=O)(=O)c2cccnc2)c1 | inactive | – |
| COc1cc(-c2cccc(O)c2)cc2c1OCO2 | inactive | – |
| COc1ccc(CCO[C@@H]2O[C@H](CO[C@@H]3OC[C@H](O)[C@H](O)[C@H]3O)[C@@H](O)[C@H](O)[C@H]2O)cc1 | inactive | – |
| Cc1cc(-c2ncc(-c3cccnc3)cc2/C=C/c2ccccc2)cnc1-c1cccnc1 | inactive | – |
| OCC(CO[C@@H]1O[C@H](CO)[C@@H](O)[C@H](O)[C@H]1O)c1ccc2c(c1)OCO2 (stereo not given in full) | inactive | – |
| CC(=O)O[C@@](C)(C(=O)/C=C/C(C)(C)O)[C@H]1[C@H](O)C[C@@]2(C)[C@@H]3CC=C4[C@@H](C=C(O)C(=O)C4(C)C)[C@]3(C)C(=O)C[C@]12C | 317 nM (active) | – |
